Measurements: PubChem BioAssay AID2653 (National Center for Advancing Translational Sciences (NCATS), 2010)
Records with an inconclusive call do not appear. Unmarked numbers belong to inactive results. Active and inactive are the calls of the source. Calls follow the shape of the dose curve; as a rule, active = well fitted curve in the direction sought with a large enough effect; inconclusive = small, poorly fitted or top-dose-only effect, or another doubt; inactive = no such curve, though single readings can be large or run the other way.

Experiment: Secondary Assay for Activators of Human Pyruvate Kinase M2 isoform - Cell Titer Glo Cytotoxicity for Probe SAR; also: % of control where 0% means no effect
Details: HeLa viability, CellTiter-Glo ATP luminescence, 24 h; series mostly up to 58.2 µM; activity change, negative = cytotoxicity: at the top concentration
Experimental: NIH Chemical Genomics Center [NCGC]
Matthew G. Vander Heiden, M.D., Ph.D. [Harvard Medical School, 77 Avenue Louis Pasteur, Boston, MA 02115]
We have identified a series of activators of the M2 isoform of human pyruvate kinase. The assay described here examines the cytotoxicity of these compounds by measuring the total ATP content of Hela cells after 24 hrs of exposure to compound.
500 Hela cells/ 4ul in media (DMEM with high glucose, 10% FBS, 1x Pen Strep, 1x NEAA) were dispensed into a white solid 1536-microwell plate with a Thermo Multidrop. The plates were incubated at 37 degrees Celsius for 24 hours. The cells were then treated with compounds using the Kalypsys pin tool, delivering 23 nl of test compounds and the control doxorubicin. The plates were then incubated for an additional 24 hours at 37 degrees C after which 4 ul of Promega Cell-Titer Glo was dispensed using the Thermo Multidrop. The plates were incubated at room temperature for 10 min before reading luminescence on the Perkin Elmer ViewLux with images collected with 2x binning and a 5 sec exposure time.

SMILES	activity change, negative = cytotoxicity [%]	outcome
Cc1ccc(NS(=O)(=O)c2ccc3[nH]c(=O)[nH]c3c2)cc1C	-4.73	
O=C1c2ccccc2C(=O)N1c1cccc2cnccc12	-2.96	
Cc1cc(N2C(=O)c3ccccc3C2=O)n[nH]1	-28.2	
CC(=O)N1CCc2cc(S(=O)(=O)Nc3ccc(C)c(C)c3)ccc21	-12.7	
O=C1CCc2cc(S(=O)(=O)Nc3ccc(Cl)c(Cl)c3)ccc2N1	-17.3	
O=C1CCc2cc(S(=O)(=O)Nc3ccc(Cl)cc3)ccc2N1	-8.11	
Cc1ccc(NS(=O)(=O)c2ccc3c(c2)CCC(=O)N3)cc1Cl	-17.7	
O=C1NS(=O)(=O)c2ccccc21	-2.53	
O=C1CCc2cc(Cl)c(S(=O)(=O)Nc3ccc(Cl)c(Cl)c3)cc2N1	-23.4	
O=C1CCc2cc(S(=O)(=O)Nc3ccc(F)c(Cl)c3)ccc2N1	-9.53	
CCCCN1C(=O)c2ccccc2C1=O	10.9	
O=S(=O)(c1ccc2c(c1)OCCO2)N1CCN(S(=O)(=O)c2c(F)cccc2F)CC1		inactive
CNc1cc2c(cc1S(=O)(=O)Nc1ccc(C)c(C)c1)CCC(=O)N2	-25.8	
Cc1ccc(NS(=O)(=O)c2cccc(F)c2)cc1C	-3.4	
Cc1ccc2nc(-c3ccc(C)o3)c(Nc3ccccc3)n2c1	-26.6	
CSc1cc2c(s1)c1cnn(Cc3cccc(N)c3)c(=O)c1n2C	-21.7	
Cc1ccc(NS(=O)(=O)c2ccc3c(c2)CCC(=O)N3)cc1C	-10.7	
Cc1cccc(NS(=O)(=O)c2ccc3c(c2)CCC(=O)N3)c1	-19.5	
O=C1c2ccccc2C(=O)N1C1CCCCC1	-17.4	
Cc1cc(NS(=O)(=O)c2ccc3c(c2)CCC(=O)N3)ccc1F	-7.09	

SMILES	activity change, negative = cytotoxicity [%]	outcome
COc1ccc(OC2=NS(=O)(=O)c3ccccc32)cc1	-8.59	
Cc1ccn2c(NCc3ccco3)c(-c3ccccc3)nc2c1	-7.39	
Cc1ccc(NS(=O)(=O)c2cc3c(cc2C)NC(=O)CO3)cc1C	-0.698	
Cc1ccc(NS(=O)(=O)c2cc3c(cc2N2CCCCC2)NC(=O)CC3)cc1C	-17.1	
Cc1ccc(NS(=O)(=O)c2cccc(Cl)c2)cc1C	1.83	
O=C1c2ccccc2C(=O)N1c1ccncc1	-39.8	
Cc1ccc(NS(=O)(=O)c2cc3c(cc2N(C)C)NC(=O)CC3)cc1C	1.2	
CC(=O)Nc1ccc(S(=O)(=O)Nc2ccc(C)c(C)c2)cc1	-3.49	
Cc1ccc(NS(=O)(=O)c2cc3c(cc2-c2cn[nH]c2)NC(=O)CO3)cc1C	-2.65	
CC(C)Nc1cccc(S(=O)(=O)N2CCCN(S(=O)(=O)c3ccc4c(c3)OCCO4)CC2)c1	-20.5	
N#Cc1cccc(NS(=O)(=O)c2ccc3c(c2)CCC(=O)N3)c1	6.98	
Cc1ccccc1NS(=O)(=O)c1ccc2c(c1)CCC(=O)N2	-15.2	
O=C1c2ccccc2C(=O)N1c1ccc2ncccc2c1	-4.32	
O=C1CCc2cc(S(=O)(=O)Nc3cc(F)cc(Cl)c3)c(F)cc2N1	-20.6	
Cc1ccc(NS(=O)(=O)c2ccc3c(c2)CCO3)cc1C	13.2	
COc1ccccc1N1C(=O)c2ccccc2C1=O	-7.05	
Cc1ccc(Nc2c(-c3ccc(C)o3)nc3cccc(C)n23)cc1	-28.8	
Cc1ccc(NS(=O)(=O)c2ccc3ccccc3c2)cc1C	-4.57	
O=C1CCc2cc(S(=O)(=O)Nc3ccccc3Cl)ccc2N1	-10.2	
CSc1cc2c(s1)c1cnn(Cc3cccc(O)c3)c(=O)c1n2C	1.75	
